This excerpt belongs to a sample that is enriched for hits.
TDP1 cell noCPT: qHTS for Inhibitors of human tyrosyl-DNA phosphodiesterase 1 (TDP1): qHTS in cells in absence of CPT; DT40 Tdp1-/- hTDP1 cells, no CPT, ATP luminescence, 48 h; Potency, µM (highest dose often 46.2 µM), without a hit: at the highest dose activity change, negative = growth inhibition, most hits filed as inhibitors; 420,000 compounds, 15% hits; note: potency is the fitted concentration of half-maximal effect; nearly all actives have a fitted effect of over 55% in size
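Chicken DT40 Tdp1-/- cells stably complemented with human TDP1 were seeded at 400 cells/well with DMSO in place of 20 nM camptothecin. After compound pinning, cells grew at least 48 hr at 37 °C; viability read by CellTiter-Glo luminescence.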
IL1B secr inh: qHTS for Inhibitors of Inflammasome Signaling: IL-1-beta AlphaLISA Primary Screen; THP-1 LPS/ATP IL-1B secretion, AlphaLISA, 16 h; hits give low values; activity change, % at 57.5 µM; 360,000 compounds, 4.7% hits; in the data active = activity change below about -50%; inconclusive = mostly about -30% to -49%
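THP-1 cells pretreated 1 hr with compounds (up to 57.5 uM final), then stimulated with LPS (250 ng/mL final) plus ATP (1.25 mM final); secreted IL-1B measured by AlphaLISA after 16 hr, decreased signal indicating inhibition.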
HT1080-NT tox: qHTS for induction of synthetic lethality in tumor cells producing 2HG: qHTS for the HT-1080-NT fibrosarcoma cell line; HT-1080-NT fibrosarcoma viability, CellTiter-Glo ATP luminescence, 48 h; Potency, µM (top dose mostly 46.1 µM), for inactives: at the top dose activity, negative = less viability, actives largely listed as cytotoxic; 360,000 compounds, 1.6% hits; AID 686970, 2013;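 note: NT is the 2HG producing partner of a matched IDH1 knockdown line; potency is the fitted concentration of half-maximal effect; 0% = DMSO-treated cells and -100% = media-only wells without cells; nearly all actives have a fitted effect of over 55% in size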
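A 48-hour cytotoxicity screen used HT-1080-NT cells plated 2 hours before compound delivery. ATP-based CellTiter-Glo luminescence measured viability, normalized to DMSO and no-cell controls.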
DT40 TDP1 CPT: qHTS for Inhibitors of human tyrosyl-DNA phosphodiesterase 1 (TDP1): qHTS in cells in presence of CPT | chicken DT40 Tdp1-/-;hTDP1 cells + 20 nM CPT, ATP luminescence, 48 h | Potency, µM (top dose mostly 46.2 µM), for inactives: at the highest dose activity change, negative = growth inhibition, hits mostly inhibitors | 420,000 compounds, 12% hits | AID 686979, 2013; note: potency is the fitted concentration of half-maximal effect; nearly all actives have a fitted effect of over 55% in size
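Chicken DT40 Tdp1-/- cells stably complemented with human TDP1 were seeded at 400 cells/well in medium containing 20 nM camptothecin, exposed to pin-transferred compounds, and grown at 37 °C for at least 48 hr. Viability was read as ATP luminescence.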
12-LOX inh: Primary qHTS assay for inhibitors of human arachidonate 12S-lipoxygenase (ALOX12): Round 2; Polyunsaturated fatty acid lipoxygenase ALOX12 (Homo sapiens), P18054; purified 12hLO, xylenol orange hydroperoxide absorbance; Potency, µM (titrated, usually from 108 µM), for inactives: top-dose activity change, negative = inhibition, actives largely listed as inhibitors; 580,000 compounds, 1.1% hits; AID 1671190, 2021; note: potency is the fitted concentration of half-maximal effect
Target sequence (P18054 whole entry, looked up): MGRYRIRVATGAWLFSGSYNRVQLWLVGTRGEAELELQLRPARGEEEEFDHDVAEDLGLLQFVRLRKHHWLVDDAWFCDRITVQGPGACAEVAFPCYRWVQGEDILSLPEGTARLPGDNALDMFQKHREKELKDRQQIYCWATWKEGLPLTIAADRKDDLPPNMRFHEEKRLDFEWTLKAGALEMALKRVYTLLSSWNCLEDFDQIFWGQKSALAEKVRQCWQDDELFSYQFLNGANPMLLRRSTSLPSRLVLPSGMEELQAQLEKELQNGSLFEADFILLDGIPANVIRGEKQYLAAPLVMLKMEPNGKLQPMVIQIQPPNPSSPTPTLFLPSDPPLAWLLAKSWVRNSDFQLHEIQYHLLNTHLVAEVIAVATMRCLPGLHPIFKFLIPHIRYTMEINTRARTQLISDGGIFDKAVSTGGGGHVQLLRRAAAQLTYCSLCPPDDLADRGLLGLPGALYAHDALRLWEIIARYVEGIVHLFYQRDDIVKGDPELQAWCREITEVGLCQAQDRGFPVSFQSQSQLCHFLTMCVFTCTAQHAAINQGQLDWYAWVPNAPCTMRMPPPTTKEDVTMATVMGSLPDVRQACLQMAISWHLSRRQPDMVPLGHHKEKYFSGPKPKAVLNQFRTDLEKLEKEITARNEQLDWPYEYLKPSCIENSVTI
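Purified human 12hLO at 150 nM in 25 mM Hepes, 0.01% Triton X-100, pH 7.0, preincubated 15 min at room temperature with compound. Reaction started with 40 uM arachidonic acid, 30 min at room temperature. Hydroperoxide measured by Fe-xylenol orange, 573/405 nm absorbance ratio.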
HT1080 IDH1KD tx: qHTS for induction of synthetic lethality in tumor cells producing 2HG: qHTS for the HT-1080-IDH1KD cell line | Potency, µM (highest dose often 46.1 µM), inactives show at the top dose activity, negative = toxicity, most hits filed as cytotoxic | HT-1080 IDH1 knockdown viability, ATP luminescence, 48 h | AID 686971, 2013 | 360,000 compounds, 2% hits;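 note: potency is the fitted concentration of half-maximal effect; 0% = DMSO wells and -100% = cell-free medium wells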
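% activity derives from luminescence (CellTiter-Glo), normalised to DMSO and no-cell wells. HT-1080-IDH1KD cells, 750/well, had 48 h compound exposure at 37 °C.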
Starred values were filed as active, the others as inactive; ? = inconclusive; · = no result given; [ ] = remark or other dose. Unless noted, calls come from the whole dose curve; as a rule, active = well fitted curve in the direction sought with a large enough effect; inconclusive = small, poorly fitted or top-dose-only effect, or another doubt; inactive = no such curve, though single readings can be large; an effect the other way counts as inactive or inconclusive. Unless noted, % is set by controls: 0 for no effect and ±100 for the full control effect.

SMILES	TDP1 cell noCPT	IL1B secr inh	HT1080-NT tox	DT40 TDP1 CPT	12-LOX inh	HT1080 IDH1KD tx
CCC1(c2ccccc2)NC(=O)N(CC(=O)Nc2cc(S(=O)(=O)N3CCCCC3)ccc2N(C)C)C1=O (stereo not given)	21µM*	-30	-23%	?	-21%	-21%
Cc1nc2nc(C(F)(F)F)[nH]n2c(=O)c1Cc1cccc(Cl)c1	·	·	·	·	-38%	·
Nc1ccccc1C(=O)N1CCCC1	-20%	7	15%	13%	-16%	?
O=C(C1CCOCC1)N1CCC(N2C(=O)C(OCC3CC3)C23CCCCC3)CC1 (stereo not given)	·	·	·	·	53%	·
CCCS(=O)(=O)N1CCN(CC2CC3C=CC2C3)CC1 (stereo not given)	5.8µM*	21	3%	-8%	?	9%
COc1ccc(-n2c(N)c(C(=O)Nc3c(C)n(C)n(-c4ccccc4)c3=O)c3nc4ccccc4nc32)cc1	?	-6	-2%	-23%	-29%	9%
O=C(CCC1N=C2c3ccccc3N=C(SCc3ccc(Cl)cc3)N2C1=O)NCc1cccs1 (stereo not given)	?	·	·	?	-1%	·
COc1cc(CNCCSc2nnnn2C)cc(Br)c1OCc1ccc(F)cc1	26µM*	-50*	?	?	1%	?
COc1ccc(OC)c(/C=C/C(=O)N2C(=O)c3cccc(N)c3C2=O)c1	5.2µM*	-121*	?	4.6µM*	-11%	16µM*
CCn1c(N2CCN(S(=O)(=O)c3ccc(OC)cc3)CC2)nc2ccccc21	?	-66*	-29%	?	0%	?
O=C(COc1ccccc1[N+](=O)[O-])Nc1cccc(-c2nc3ccccc3s2)c1	?	·	·	?	-9%	·
CCCCOC(=O)C1CN(c2ccccc2)N=C1C(=O)OCC (stereo not given)	21µM*	0	2%	23µM*	-11%	3%
CC1(C)Cc2ccccc2-c2n[nH]c(=S)n21	23µM*	2	14µM*	?	?	11µM*
O=C(CSc1ccccn1)NC1CCCc2c1cnn2-c1ccccc1F (stereo not given)	16µM*	24	-4%	-26%	-5%	-5%
CCN(C(=S)Nc1cccc2ccccc12)c1ccccc1	10µM*	-3	-7%	?	?	-19%
CCOC(=O)c1cc2c(=O)n3ccccc3nc2n(CC2CCCO2)c1=NC(=O)c1ccccc1C (stereo not given)	0%	·	·	8%	-30%	·
O=C(N/N=C/c1ccc(-c2ccc([N+](=O)[O-])cc2)o1)C(O)c1ccccc1 (stereo not given)	?	-249*	-1%	?	-29%	-1%
Cc1ccc(Cl)cc1N1CCN(C(=O)C(C)n2ncn3cccc3c2=O)CC1 (stereo not given)	23µM*	-23	3%	18µM*	32%	-4%
COC(=O)c1cc(COc2ccc3c(c2)oc(=O)c2ccccc23)c(C)o1	?	0	28%	?	0%	27%
O=[N+]([O-])c1ccc2c(c1)C=C/C2=C/c1ccccc1	18µM*	·	·	13µM*	·	·
CN(C)Cc1nc(SCC(=O)Nc2ccccc2)c2ccccc2n1	·	·	·	·	-7%	·
CSc1ccc(/C=C/c2nc3ccccc3n2S(=O)(=O)c2cccc(Cl)c2)cc1	10µM*	·	·	13µM*	-18%	·
CNC(=O)CN(C)C(=O)c1cc2c(s1)CCN(C(=O)c1ccc(Cl)cc1)C2	·	·	·	·	52%	·
CC(=O)N1CCC(N[C@@H]2CC[C@@H]2NC(=O)CCn2nnc3ccccc32)CC1	·	·	·	·	28%	·
Cc1cc(C(=O)N[C@H](c2ccccc2)[C@@]2(C)C[C@@H]2[C@@H](C)C(=O)Nc2ccc3ccccc3c2)n(C)n1	23µM*	0	-24%	?	?	-16%
SMILES	TDP1 cell noCPT	IL1B secr inh	HT1080-NT tox	DT40 TDP1 CPT	12-LOX inh	HT1080 IDH1KD tx
CCN(CC)C(=O)Cn1cc(SCC(=O)Nc2cc(OC)ccc2OC)c2ccccc21	?	·	·	?	1%	·
O=C1OC[C@@H]2CCCN2C(=O)[C@H](CC(=O)N(CCO)Cc2ccccc2)C/C=C\CC[C@H]1Cc1ccc(F)cc1	?	-29	-1%	23µM*	14%	-6%
COCCCNC(=O)Cc1c(C)c2c(cc(C)c3c(C)c(C)oc32)oc1=O	13µM*	30	7%	?	8%	-8%
O=C(O)/C(=C\c1c(C(=O)O)[nH]c2cc(Cl)cc(Cl)c12)c1ccccc1	-18%	29	-2%	-20%	35µM*	17%
Cc1ccc2c(c1)c1c(n2CC(O)Cn2nc(C)c(Br)c2C)CCCC1 (stereo not given)	16µM*	-21	?	?	-20%	?
O=C(c1cc2ccccc2o1)N1CCN=C1SCc1cccnc1	-26%	-58*	30%	-23%	4%	23%
Cc1ccc(NC(=O)c2cccc(-n3cnnn3)c2)cc1Cl	-16%	0	-6%[9.24 µM]	-18%	15%	-1%
C/C(=N\Nc1ncc(Br)cn1)c1cccc([N+](=O)[O-])c1	13%	-73*	23%	-16%	22%	17%
C=C[C@]1(C)C[C@@H](OC(=O)CSCCN(CC)CC)[C@]2(C)[C@H](C)CC[C@]3(CCC(=O)[C@H]32)[C@@H](C)[C@@H]1O	3µM*	·	·	7.5µM*	·	·
Cn1nc(C(=O)NC2CCCN(c3cc(-c4ccc(F)cc4)[nH]n3)C2)c2ccccc21 (stereo not given)	·	·	·	·	53%	·
Cc1cccc2c(=O)c3c(O)cc(OCC(=O)Nc4ccc(Br)cc4)cc3oc12	·	·	·	·	8%	·
CCCn1c2ccccc2c2cnn(CC(=O)NCCCN(CC)c3ccccc3)c(=O)c21	?	·	·	?	-4%	·
COc1ccc(-c2noc(CCCCC(=O)N3CCN(c4cc(C)ccc4C)CC3)n2)cc1	2.9µM*	14	-22%	4.1µM*	12%	-29%
CCc1ccc(Nc2nnc(SCn3nnc4ccccc4c3=O)s2)cc1	?	-4	0%	?	0%	-6%
Cc1[nH]c2ccccc2c1C(=O)C(=O)NCC(C)N1CCCC1 (stereo not given)	·	·	·	·	-5%	·
COc1ccc(Cc2c(-c3ccccc3)nc3ccc(Cl)cn23)c(C)c1	?	41	-3%	?	?	2%
